Laboratory results as given in PubChem BioAssay (NCATS).
Where “and” joins values, the source holds several entries; their conditions need not be identical. Equal entries are not always repeated. Records with an inconclusive call do not appear. The source holds several records for some structures; these can differ, active in one and inactive in another. Calls of active or inactive are those of the source. The call rests on the fitted dose curve; in most records, active means well fitted curve in the direction sought with a large enough effect; inconclusive means small, poorly fitted or top-dose-only effect, or another doubt; inactive means no such curve, though single readings can be large; an effect the other way counts as inactive or inconclusive.

What was measured:
[1] = P-glycoprotein substrates identified in KB-3-1 adenocarcinoma cell line, qHTS therapeutic library screen (AID 1346986); further: nearly all actives have a fitted effect of over 60% in size;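 further: potency is for cytotoxicity meaning loss of cell viability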
Summary of the method: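 Cells seeded 500/well in DMEM/10% FCS; compounds pinned in dose-response; 72 h incubation; CellTiter-Glo added, 5 min, luminescence. KB-8-5-11 run ±tariquidar to test reversal of P-gp resistance.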

[2] = P-glycoprotein substrates identified in KB-8-5-11 adenocarcinoma cell line, qHTS therapeutic library screen (AID 1346987); further: nearly all actives have a fitted effect of over 65% in size
Summary of the method: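 Steps: plate 500 KB-8-5-11 cells/well in DMEM + 10% FCS (colchicine removed); pin compounds in dose-response; incubate 72 h, 37 degree C, 5% CO2; add CellTiter-Glo, 5 min; read luminescence.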

[3] = NS1 protein of Zika virus - qHTS assay to identify small molecule inhibitors in human HEK 293 cells (AID 1347053); further: nearly all actives have a fitted effect of over 55% in size
Summary of the method: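 HEK 293 cells, seeded 20 h at 37 C, were pretreated with compound 1 h, then infected with ZIKV MR766 (MOI = 0.5) for 24 h. NS1 was read by TR-FRET with two anti-NS1 antibodies, normalized to uninfected and infected wells.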

[4] = qHTS of pediatric cancer cell lines to identify multiple opportunities for drug repurposing: Primary screen for TC32 cells (AID 1347089); further: nearly all actives have a fitted effect of over 60% in size
Summary of the method: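 A viability screen of TC32 cells was run over 48 h, with primary MIPE doses spanning 0.78 nM–46 µM and NPC doses 0.59 nM–46 µM. ATP luminescence (CellTiter-Glo) served as the read-out.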

[5] = qHTS of pediatric cancer cell lines to identify multiple opportunities for drug repurposing: Primary screen for DAOY cells (AID 1347090); further: nearly all actives have a fitted effect of over 55% in size
Summary of the method: (§1)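 Cell viability, CellTiter-Glo luminescence; 500-1,000 cells/well, 8- or 11-point titration, 48 h compound exposure at 37 degrees C, 5% CO2. Controls: DMSO neutral, bortezomib 2.3 µM final as positive.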

[6] = qHTS of pediatric cancer cell lines to identify multiple opportunities for drug repurposing: Primary screen for SJ-GBM2 cells (AID 1347091)
Summary of the method: as §1

[7] = qHTS of pediatric cancer cell lines to identify multiple opportunities for drug repurposing: Primary screen for A673 cells (AID 1347092); further: nearly all actives have a fitted effect of over 45% in size
Summary of the method: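 Titration-based qHTS on A673 cells: MIPE compounds spanned 11 points (0.78 nM to 46 µM final), NPC compounds 8 points (0.59 nM to 46 µM final). Viability after 48 h was measured by ATP luminescence.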

[8] = qHTS of pediatric cancer cell lines to identify multiple opportunities for drug repurposing: Primary screen for BT-37 cells (AID 1347094)
Summary of the method: (§2)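 Following a 5-hour attachment period, cells at 500-1,000/well received compounds and were cultured for 48 hours. CellTiter-Glo was added and luminescence read to estimate viable, metabolically active cells.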

[9] = qHTS of pediatric cancer cell lines to identify multiple opportunities for drug repurposing: Primary screen for NB-EBc1 cells (AID 1347095)
Summary of the method: as §2

[10] = qHTS of pediatric cancer cell lines to identify multiple opportunities for drug repurposing: Primary screen for SK-N-MC cells (AID 1347093)
Summary of the method: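 Metabolically active cells were quantified by ATP-dependent luminescence (CellTiter-Glo, 15 min at room temperature) following 48 h treatment. Cells had been plated at 500-1,000 per well and settled for 5 h beforehand.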
Potency means the concentration at half of the fitted maximal effect.

Row | SMILES | Potency [1] | Potency [2] | Potency [3] | Potency [4] | Potency [5] | Potency [6] | Potency [7] | Potency [8] | Potency [9] | Potency [10]
1 | CNC(=O)c1ccc(N2C(=S)N(c3cnc(C#N)c(C(F)(F)F)c3)C(=O)C23CCC3)cc1F | inactive | inactive | inactive | inactive | 935 nM (active) | 7430 nM (active) | 1480 nM (active) | 19300 nM (active) | 7430 nM (active) | 
2 | CN(C)CC(C)(C)CNc1nn2c(-c3ccccc3)nnc2cc1C1CCC1 | inactive | inactive | inactive |  |  | 1180 nM (active) | 743 nM (active) | 863 nM (active) | 264 nM (active) | 469 nM (active)
3 | CC(=O)Nc1nc(C)c(-c2ccc(Cl)c(S(=O)(=O)NCCO)c2)s1 | 9200 nM (active) |  | inactive |  | 5900 nM (active) | 1870 nM (active) | 1870 nM (active) | 15300 nM (active) | 3720 nM (active) | 132 nM (active)
4 | COc1ccc(-c2cc3c(C)nc(N)nc3n(C3CCC(OCCO)CC3)c2=O)cn1 (stereo not given) | 184 nM (active) | 41.8 nM (active) and 366 nM (active) | 1480 nM (active) | 186 nM (active) | 118 nM (active) | 23.5 nM (active) | 93.5 nM (active) | 243 nM (active) | 59 nM (active) | 
5 | COc1cc2c(Oc3ccc4[nH]c(C)cc4c3F)ncnc2cc1OCCCN1CCCC1 | 23100 nM (active) | 23.5 µM (active) and 18.4 µM (active) | inactive |  | 18700 nM (active) | 6620 nM (active) | 18700 nM (active) | 24300 nM (active) | 4180 nM (active) | 
6 | Cc1nc(Nc2n[nH]c3c2CN(C(=O)N[C@H](CN(C)C)c2ccccc2)C3(C)C)c2sccc2n1 |  | inactive | 13200 nM (active) | 739 nM (active) | 11800 nM (active) | 1050 nM (active) | 14.8 nM (active) | 611 nM (active) | 10500 nM (active) | 33.2 nM (active)
7 | OCCCNc1cc(-c2ccnc(Nc3cccc(Cl)c3)n2)ccn1 |  | 83.3 nM (active) and 146 nM (active) | 418 nM (active) | 370 nM (active) | 187 nM (active) | 83.3 nM (active) | 46.9 nM (active) | 243 nM (active) | 93.5 nM (active) | 105 nM (active)
8 | Cc1cc(N2CCOCC2)cc2[nH]c(-c3c(NC[C@@H](O)c4cccc(Cl)c4)cc[nH]c3=O)nc12 |  | 14.8 µM (active) and 18.4 µM (active) | inactive | 739 nM (active) | 935 nM (active) | 16600 nM (active) | 296 nM (active) | 24300 nM (active) | 590 nM (active) | 
9 | O=c1[nH]nc(Sc2ncc([N+](=O)[O-])s2)n1-c1ccc2c(c1)OCCO2 |  | 18.7 µM (active) | 9350 nM (active) | inactive | 9350 nM (active) | 9350 nM (active) | 3720 nM (active) |  | 2640 nM (active) | 9350 nM (active)
10 | OCc1ccc(-c2ccc(-c3ccc(CO)s3)o2)s1 |  | inactive and 3.17 µM (active) | inactive | inactive | 9350 nM (active) | 16600 nM (active) | 148 nM (active) | inactive | 14800 nM (active) | 
11 | COc1cccc2c(NCc3ccccc3)nc(-n3c(N)nc4ccccc43)nc12 |  | inactive | 9350 nM (active) | inactive | 9350 nM (active) | 9350 nM (active) | 5900 nM (active) | 7690 nM (active) | 9350 nM (active) | 3720 nM (active)
12 | O=C(Cc1ccc(-c2ccc(OCCN3CCOCC3)cc2)cn1)NCc1ccccc1 |  | 18.7 nM (active) and 580 nM (active) | 74.3 nM (active) | 117 nM (active) | 37.2 nM (active) | 18.7 nM (active) | 23.5 nM (active) | 68.5 nM (active) | 14.8 nM (active) | 
13 | COc1cc(C(=O)NS(=O)(=O)c2ccccc2C)ccc1Cc1cn(C)c2ccc(NC(=O)OC3CCCC3)cc12 |  | inactive | inactive | inactive | 29600 nM (active) |  | 14800 nM (active) |  | inactive | 8330 nM (active)
14 | Cc1c(C)n(Cc2ccc(-c3ccccc3C(=O)O)cc2)c2ccc(C(=O)N[C@@H](C)c3ccc([N+](=O)[O-])cc3)cc12 |  | inactive | inactive | inactive | 29.6 nM (active) | 23500 nM (active) | 148 nM (active) | 968 nM (active) |  | 18.7 nM (active)
15 | CC[C@@]1(O)C(=O)OCc2c1cc1n(c2=O)Cc2cc3cc(O)ccc3nc2-1 |  | 1.16 µM (active) and 1.05 µM (active) | 33.2 nM (active) | 41.5 nM (active) | 118 nM (active) | 23.5 nM (active) | 29.6 nM (active) | 21.7 nM (active) | 11.8 nM (active) | 13.2 nM (active)
16 | C[C@]12CC[C@H](O)CC1=CCC1C2CC[C@]2(C)C(n3cnc4ccccc43)=CCC12 (stereo not given in full) |  | inactive | inactive | inactive |  | 23500 nM (active) | 14800 nM (active) |  |  | 
